The source of these data is PubChem BioAssay AID1035470 (Broad Institute, 2014).

Out of some 1,800 compounds screened, fewer than 10 were called active. Not shown: some 16% with an inconclusive outcome. The list is a sample of the results. Results with a measured potency or affinity are listed apart. Values without a mark were called inactive.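 The calls were made as follows: active = compound lowering the normal-ribosome reporter at least twice as much as the humanized-ribosome reporter, growth loss under a set limit; inconclusive = no clear call, values can overlap the other calls; inactive = the rest.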

This assay can be described thus: growth inhibition of wild-type GFP E. coli versus G2058-humanized strain, dose response, G2058 mutant RFP vs wild-type GFP, cherry-pick, two tests (AID 1035470). Conditions: E. coli WT-GFP vs G2058-humanized RFP, fluorescence, 24 h; series mostly up to 50 µM; activity change, negative = inhibition: at the top concentration.
`COC(=O)c1ccsc1NC(=O)c1cccc(OC)c1`: the “activity change, negative = inhibition” value was -15.2. The result for `O=[N+]([O-])c1ccc(O)c(CSc2nnnn2-c2ccccc2)c1` reads 1.54. The figure for `COCC(C)NC(=O)c1nn(Cc2ccccc2)c(=O)c2ccccc12` (stereo unspecified) is -8.39. The result for `Cc1ccc(NC(=O)C[n+]2cc(-c3ccccc3)n3c2CCC3)c(C)c1` reads -8.76; that for `COc1cc(OC)c(NS(=O)(=O)c2cccc(C(=O)OCC(=O)NCC3CCCO3)c2)cc1Cl` (stereo unspecified), -3.42. For the compound `Cc1ccc(Nc2nc(C(=O)NCC3CCCO3)cs2)cc1` (stereo unspecified), the “activity change, negative = inhibition” value is 0.237. The figure for `CCOC(=O)c1cccc(OS(=O)(=O)Cc2ccccc2)c1` is -24.3; for `Cc1ccc(S(=O)(=O)NCc2c(-c3ccccc3)noc2C)cc1` it is -15.8; for `Cc1ccc(NC(=O)COC(=O)CCNS(=O)(=O)c2c(Cl)cccc2Cl)cc1` it is 1.97. The result for `CC1CCN(C(=O)COC(=O)c2ccccc2NC(=O)c2ccco2)CC1` reads -7.91; that for `CCc1cccc(NC(=O)c2ccc3c(=O)n4c(nc3c2)CCCCC4)c1`, -6.15; that for `Cc1cc(C)cc(NC(=O)COC(=O)CC2CCCC2)c1`, 4.58.

With `CCn1c(COc2cccc(OC)c2)nnc1SCC(=O)Nc1cc(OC)ccc1OC`, the “activity change, negative = inhibition” value is -12.

With `COc1ccc(S(=O)(=O)N2CCOc3ccccc32)cc1`, the “activity change, negative = inhibition” value is -15.4. The result for `COc1ccc(-n2nc3cc(N)c(Br)cc3n2)cc1` reads -9.4. The result for `COC(=O)[C@]1(Sc2ccc(C)cc2)CC(=O)N[C@@H]1c1ccccc1` reads -6.4; that for `O=C(CSc1nc2ccccc2n1S(=O)(=O)c1cccc([N+](=O)[O-])c1)NCCc1ccccc1`, -5.02. The result for `S=c1[nH]nc(-c2ccc3ccccc3n2)n1-c1ccc2c(c1)OCCO2` reads -7.71; that for `Cc1ccnc(NS(=O)(=O)c2ccc(NC(=O)c3ccc4c(c3)OCCO4)cc2)n1`, -9.76. `COc1ccc(OC)c(-c2nn(-c3ccccc3)cc2C(=O)N2CCc3ccccc3C2)c1`: the “activity change, negative = inhibition” value was -18.4.

For the compound `COC(=O)c1sccc1NC(=O)CNC(=O)c1ccccc1`, the “activity change, negative = inhibition” value is -7.99. Turning to `Cc1c(Cc2ccccc2)sc(NC(=O)Cc2ccccc2)c1C(N)=O`, the “activity change, negative = inhibition” value is -0.013.

As for `O=C(Cc1c(F)cccc1Cl)N(Cc1ccccc1)c1ccccn1`, the “activity change, negative = inhibition” value was -16.8.

As to `Cc1ccoc1C(=O)Nc1ccc2ccccc2c1`, the “activity change, negative = inhibition” value was -10.1. For `Cc1cc(CNC(=O)c2cc(-c3ccccc3)nc3ccccc23)nn1C`, the “activity change, negative = inhibition” value was -1.97. Take `Cc1cccc(-c2nsc(SCC(=O)NCC3CCCO3)n2)c1` (stereo unspecified): the “activity change, negative = inhibition” value was -11.8. The figure for `Cc1ccc2nc(N(CCN(C)C)C(=O)C3CCN(S(=O)(=O)c4cccs4)CC3)sc2c1` is 4.53; for `COc1ccc(-c2csc(NC(=O)c3ccoc3C)n2)cc1` it is -22.7.

As to `CCC1CCCCN1C(=O)CSc1nnc(-c2cccc(Cl)c2)o1` (stereo unspecified), the “activity change, negative = inhibition” value was -21.8. The result for `CCc1nc2ccccc2c(C(=O)OCC(=O)NC(=O)c2cccn2C)c1C` reads -6.91; that for `Cc1ccc(Cc2c(-c3ccc(C#N)cc3)nc3ccc(Br)cn23)cc1`, -5.11.

With `CCOC(=O)c1cnc2ccc(OCC)cc2c1NCCCN1CCOCC1`, the “activity change, negative = inhibition” value was -9.57. The figure for `CCOC(=O)C(CC)Sc1cc(C)nc2ccc(OC)cc12` (stereo unspecified) is -16.2; for `COc1ccc(C(=O)COc2ccc(F)cc2)c(O)c1` it is -7.68. With `Cc1cccc(-c2cc3nc4c(c(N5CCOCC5)n3n2)CCCC4)c1`, the “activity change, negative = inhibition” value was -4.46.

For the compound `Cc1cccc(NS(=O)(=O)c2cc3c(cc2C)NC(=O)CO3)c1`, the “activity change, negative = inhibition” value is -4.25. The figure for `Cc1cccc(OCCn2c(=O)oc3ccc(C)cc32)c1` is -7.06.

For the compound `CC(=O)Nc1cccc(NC(=O)CCN2C(=O)c3ccccc3S2(=O)=O)c1`, the “activity change, negative = inhibition” value was -6.12. For `c1cncc(-c2nc3cc4ccccc4cc3[nH]2)c1`, the “activity change, negative = inhibition” value was -15.5. The result for `Cc1ccccc1S(=O)(=O)c1cc2ccccc2nc1N` reads -9.42; that for `COc1ccccc1-c1noc2ncnc(Nc3ccccc3C)c12`, -8.79.

`COc1ccccc1Cc1c(-c2ccc(F)cc2)nc2ccc(Br)cn12`: the “activity change, negative = inhibition” value is -0.955.

Take `COc1ccc(-c2nc(C3CCCCC3)no2)cc1OC`: the “activity change, negative = inhibition” value was -15.4. The result for `c1ccc(Sc2ncnc3ccccc23)cc1` reads -5.5; that for `COc1cccc(NC(=O)C(C)SCc2ccccc2)c1` (stereo unspecified), -14.7; that for `Cc1cc(Br)ccc1NC(=O)c1ccco1`, 0.378.

On to `O=C(CSCc1cnn(-c2ccccc2)c1-n1cccc1)NCc1cccnc1`, for which the “activity change, negative = inhibition” value is -6.66.

As for `O=C(Nc1ccc(Cl)c(Cl)c1)c1ccc(Cl)c(Cl)c1`, the “activity change, negative = inhibition” value was -12.7. The result for `O=[N+]([O-])c1ccc2nc(-c3ccccc3[N+](=O)[O-])[nH]c2c1` reads -1.6; that for `O=c1c2ccccc2nc(SCc2ccccc2)n1CC1CCCO1` (stereo unspecified), -15.1; that for `CCOCCCNC(=O)C(NC(=O)c1ccccc1O)c1ccc(C)cc1` (stereo unspecified), -14.3.
